# MITF primary – human MITF inhibition, primary screen. O75030. AlphaScreen MITF homodimerization, bead proximity signal. inhibition, % at 2.6 µM. 650,000 compounds, 0.91% hits; in the data active = inhibition above about 50%;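 also: 0% = vehicle wells with protein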
# GPR151 activ – human GPR151 activation; Q8TDV0; PathHunter beta-arrestin GPR151 cells, luminescence; activation, % at 11.2 µM; 650,000 compounds, 1% hits; in the data active = activation above about 4.9%;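 also: 0% = median of compound wells and 100% = cells with positive control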
# Target sequence (Q8TDV0 whole entry, looked up): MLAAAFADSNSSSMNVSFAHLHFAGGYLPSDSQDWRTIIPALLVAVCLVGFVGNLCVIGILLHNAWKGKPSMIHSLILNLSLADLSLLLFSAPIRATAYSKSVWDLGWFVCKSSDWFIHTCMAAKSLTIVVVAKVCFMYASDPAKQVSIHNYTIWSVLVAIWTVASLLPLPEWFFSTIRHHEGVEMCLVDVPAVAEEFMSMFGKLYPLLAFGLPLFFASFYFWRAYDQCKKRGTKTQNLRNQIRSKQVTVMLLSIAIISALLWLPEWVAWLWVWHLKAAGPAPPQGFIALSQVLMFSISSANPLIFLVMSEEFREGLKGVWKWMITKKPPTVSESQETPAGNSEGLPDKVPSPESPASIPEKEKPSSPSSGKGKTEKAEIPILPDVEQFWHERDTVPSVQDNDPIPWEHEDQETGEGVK
# TEAD-YAP inh – TEAD-YAP interaction inhibition. AID 1259422. 640,000 compounds, 1.4% hits. inhibition, % at 9.12 µM. HEK-TIYL cells, TEAD-Gal4/YAP UAS-luciferase luminescence; in the data active = inhibition above about 32%;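 also: 0% = median of test compound wells and 100% = reference inhibitor wells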
# FBW7 activator – human FBW7 E3 ligase activation, primary screen; 650,000 compounds, 0.13% hits; Q969H0; normalized activity (activation), % at 26.1 µM; AlphaScreen FBW7–phospho-cyclin E peptide binding, activator screen; AID 1259310; in the data active = normalized activity above about 1.9%;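 also: purified mutant Fbw7 with reduced substrate affinity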
# * marks the source's active call; other numbers are inactive results. Most compounds without a hit are left out; they make up all but 3.5% or so of the library.
SMILES,MITF primary,GPR151 activ,TEAD-YAP inh,FBW7 activator
Cc1ccccc1CSc1nc(-c2cccs2)ccc1C#N,-6,0,53*,0
CCCCC/C(C)=N/NC(=O)CNC(=O)c1ccc(Cl)cc1,1,1,14,0
Cc1ccc(CN(Cc2ccco2)C(=S)Nc2ccccc2Cl)cc1,-6,0,0,0
CCSCCOC(=O)C1=C(C)NC2=C(C(=O)C(C(=O)OC)C(C)C2)C1c1c(F)cccc1Cl (stereo not drawn),0,1,-15,1.9*
Cc1cc(=O)oc2cc(OCC(O)Cn3c(C)nc4ccccc43)ccc12 (stereo not drawn),-6,3,50*,0
COc1ccc(OC)c(/C=N\NC(=O)c2c(C)nc3ccc(Cl)cn23)c1,10,0,9,0
CCN(CC)CCNC1CCN(c2ccc(NC(=O)c3cccc(Cl)c3)cc2)CC1,14,1,-35,0
Cn1nc(CC(=O)Nc2ccc(F)cc2Cl)c2ccccc2c1=O,-13,1,46*,0
Cn1c(Nc2nc(Nc3ccc(N4CCOCC4)cc3)c3ncn(-c4ccsc4)c3n2)nc2ccccc21,9,0,35*,0
Cc1ccccc1C(=O)Nc1ccc(-c2nc3ccc(NC(=O)c4ccccc4C)cc3[nH]2)cc1,11,1,76*,0
NC(=O)c1ccccc1Nc1nc(Nc2ccc(N3CCCC3=O)cc2)ncc1Cl,-5,3,78*,0
CCN(CC)c1ccc(/C=C/c2nc3ccccc3s2)cc1,-10,-1,64*,-1
CCOCCCNC(=O)Cn1nc(-c2cccc(OC)c2)ccc1=O,12,1,0,0
CCN(CC)c1nc(NCc2cccc(C(F)(F)F)c2)nc(Nc2ccc(C(F)(F)F)cc2)n1,8,0,6,0
Oc1cccc(-c2cnn3c(NCCc4ccccn4)ccnc23)c1,-13,0,85*,0
COc1ccc(CN2CCOCC2)c(OC)c1,-3,0,2,0
COc1ccc(CN2CCC(C3(C)NC(=O)NC3=O)CC2)cc1C (stereo not drawn),2,1,-1,0
CN(C)CCOCCOc1cccc(Oc2ccccc2)c1,51,2,-9,0
CCOc1cc(C2C(C#N)=C(N)Oc3cc4c(cc32)OCO4)cc(Br)c1OC (stereo not drawn),5,1,57*,0
COc1cc(/C=C/C(=O)c2ccccc2OC)ccc1OCC#N,10,1,58*,0
COc1cc(/C=N\NC(=O)C2C(=O)NCC2c2ccccc2)cc([N+](=O)[O-])c1O (stereo not drawn),1,-1,1,0
Cc1ccc(/C=C2\C(=O)NC(=S)N(c3cccc(Cl)c3)C2=O)o1,4,0,0,0
Cc1nc2c(-c3ccc(Cl)cc3)cnn2c(N)c1-c1ccccc1,14,-2,89*,0
CN(Cc1ccccc1)c1cc(-c2ccncc2)nc(-c2cccnc2)n1,6,1,-7,0
CCN(CC)c1ccc(C2Nc3ccccc3NC3=C2C(=O)CC(C)(C)C3)cc1 (stereo not drawn),1,0,54*,0
SMILES,MITF primary,GPR151 activ,TEAD-YAP inh,FBW7 activator
O=C1c2ccccc2-c2c(Nc3ccccc3)c(=O)[nH]c3cccc1c23,7,0,49*,0
COc1cccc(/C=N/NC(=O)CCCCC(=O)N/N=C/c2cccc(OC)c2)c1,-7,3,74*,0
CCCCCNC(=O)c1c(-c2ccccc2)noc1C,-4,0,-3,0
COc1ccc(Cl)cc1N(C)C(=O)Cn1ncc2c(=O)oc3ccccc3c21,13,0,8,1
NC(=O)C(C(=O)/C=C/c1ccc(Cl)cc1)=C1SCCS1,-18,3,44*,0
CCOC(=O)N/N=C(\C)CCc1ccccc1,-3,0,-16,0
COc1ccc(/C=N\n2nnc3ccccc32)cc1,3,-7,85*,0
Nc1nc(Nc2ccc(Cl)cc2)nc2ccccc12,10,-7,52*,0
COC(=O)c1cc(Nc2ccccc2OC)c2cc(Cl)ccc2n1,-2,2,28,0
CCOc1ccccc1OCC(=O)N/N=C/c1ccccc1O,-6,0,59*,-2
CCCN(CCC)S(=O)(=O)c1ccc(C(=O)Nc2sc3c(c2C(=O)OCC)CC(C)(C)NC3(C)C)cc1,4,0,-1,0
CCCCCC1CCC(c2ccc(C(=O)Nc3nc(CC(=O)OCC)cs3)cc2)CC1 (stereo not drawn),6,0,7,0
